Data as given in the supplement of paper PMC3334620.
Whole data set: some 33,000 sequences, median “E-score (-0.5 to 0.5)” near -0.041, cut for the highest 2% near 0.37. This excerpt belongs to a sample that is enriched for the highest values.

biological target: T1, Ecm22 (UniProt Q05958); experiment: PBM E-score (8-mer binding enrichment) (E-score (-0.5 to 0.5)); higher = stronger / more preferred TF binding; details: protein concentration: 200 nM; construct: GST-full length
T1 sequence: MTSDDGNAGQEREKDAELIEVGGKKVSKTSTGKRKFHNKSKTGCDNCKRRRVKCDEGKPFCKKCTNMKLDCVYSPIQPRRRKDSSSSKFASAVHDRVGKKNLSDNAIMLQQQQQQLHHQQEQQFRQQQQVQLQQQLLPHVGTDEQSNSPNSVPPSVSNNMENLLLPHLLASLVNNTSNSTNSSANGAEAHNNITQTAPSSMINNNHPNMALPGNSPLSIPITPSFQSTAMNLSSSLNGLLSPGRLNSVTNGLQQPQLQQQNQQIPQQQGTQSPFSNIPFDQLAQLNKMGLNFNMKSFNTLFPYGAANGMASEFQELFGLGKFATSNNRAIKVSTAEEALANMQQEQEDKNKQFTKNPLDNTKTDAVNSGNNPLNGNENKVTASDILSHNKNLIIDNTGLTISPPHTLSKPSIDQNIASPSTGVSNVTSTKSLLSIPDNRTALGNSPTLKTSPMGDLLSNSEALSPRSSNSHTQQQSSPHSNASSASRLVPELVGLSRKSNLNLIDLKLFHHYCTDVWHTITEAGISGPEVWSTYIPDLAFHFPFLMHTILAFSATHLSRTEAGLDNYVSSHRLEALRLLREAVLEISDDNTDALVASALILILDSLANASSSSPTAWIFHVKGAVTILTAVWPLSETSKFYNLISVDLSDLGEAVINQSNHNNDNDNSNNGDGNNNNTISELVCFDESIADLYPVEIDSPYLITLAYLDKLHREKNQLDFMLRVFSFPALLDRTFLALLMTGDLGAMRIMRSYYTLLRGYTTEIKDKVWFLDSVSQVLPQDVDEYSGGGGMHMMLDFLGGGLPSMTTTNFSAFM
Experimental: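 Universal 'all 10-mer' protein binding microarrays (Agilent AMADID 015681) probed with GST-tagged S. cerevisiae TFs (full-length or DBD) made by in vitro transcription/translation (PURExpress), about 100-200 nM. Bound TF was detected with fluorescent anti-GST. Each ungapped 8-mer (which stands for itself and its reverse complement) is scored by the PBM enrichment score (E-score), a modified Wilcoxon-Mann-Whitney statistic from -0.5 to +0.5, computed with the Universal PBM Analysis Suite. Scale: above 0.35 generally sequence-specific binding.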

Sequence	PBM E-score
ACCCGAAA	0.14
TCATCGGA	-0.0141
GCGTCGAA	0.0462
AACGATCA	0.346
CTTTCGCA	0.00706
ACACGAAC	0.237
CGCATACA	0.111
TACGATCA	0.443
GGCGTAAA	0.159
CCAACCAA	-0.0915
AGAACGAT	0.342
ACGAGTTG	0.371
ACGAGGTC	0.389
ACTCGTAG	0.34
AGTACCAT	0.0273
AAAGGTCG	0.00556
CGTACAAC	0.434
GTTTAAAC	0.285
CTTCTGGC	-0.199
ACCGTCTG	-0.112
ACAACTGT	-0.148
AGACAGCA	-0.143
GTCCGTGA	0.0485
CCACCGTA	0.34

Sequence	PBM E-score
ACATGGGG	-0.282
CTACGACC	0.413
AAAGCCTG	-0.228
TCGTAGCA	0.419
AGCGACTA	0.161
CAGTACGC	0.06
TCCGACCA	0.16
CGAAACGC	0.0992
CTATCGTC	-0.0492
ATCGTATC	0.418
CCTAGGAG	-0.239
AGACGACT	0.065
CGAACGGA	0.24
AAGAGACG	0.0921
ACGTTATG	0.163
CGGGTCGA	-0.00467
AACGCTTG	-0.121
AGCGCTAT	-0.048
ATACGACC	0.473
CGATCTAG	0.00932
CGTTTCCC	0.261
CGATAGCG	0.128
GAACCGGC	-0.0167
AAGAAAAC	0.0702

Sequence	PBM E-score
AGCAACGA	0.407
ACGAACCA	0.391
CGGGAACG	0.456
GGTTCATA	0.0139
ACGAGTTA	0.422
AGACGATG	0.00668
CCGAGCGA	0.237
CGAAGGCG	0.124
ACGAACGA	0.447
ACGAGCTC	0.39
TATCGCCA	-0.0963
AGAACGAG	0.45
CTAAACAG	-0.109
CGTTTAAG	0.429
TGTACAAA	-0.0698
AGACGACG	0.23
AACCGTAT	0.341
ACAGAGCG	0.00751
GCGAACAC	0.0536
GCTGCGAA	0.0942
AGAACCCC	-0.179
GGAACGCC	0.051
AGGGTACG	0.411
GCTCGTCC	-0.109

Sequence	PBM E-score
TCAACGAA	0.187
ACGAAGCA	0.378
AGAACGAA	0.422
AAGGTACC	-0.0364
ATACGGGC	0.413
AGCCTGTC	0.0499
AGGAGGAT	-0.157
ACCGTACT	0.285
CCGAACCG	0.12
AAACCGTA	0.27
ATGCACCA	-0.108
AATCGTTC	0.426
AGCGACAT	0.214
CGTACCTC	0.435
ACTATCCT	-0.133
GGACGACC	-0.107
AGTTCCCC	-0.0578
ACCTTAAC	0.0365
CCCGTAAA	0.32
ATAGGTTC	0.00586
GCACGACA	0.114
CCTTTACG	0.329
